Test results taken from PubChem BioAssay (NCI).
Where “and” joins values, the source holds several entries; their conditions need not be identical. Equal values may be shown once. Compounds without any hit were thinned out: in the full panel of roughly 83,000, 20% have a hit.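 96-well plates, one dose, 48 hours. Percent growth reported; active if below 10.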 Calls of active or inactive are those of the source.

Key:
Experiment in all cases: NCI-60 one-dose screen, 48 h (100 = growth as untreated, 0 = no growth, -100 = all killed)
Conditions in all cases: 10 µM
NCI-H23 lung = test system: NCI-H23 lung
NCI-H226 lung = test system: NCI-H226 lung
NCI-H322M lung = test system: NCI-H322M lung
HOP-62 NSCLC = test system: HOP-62 NSCLC
NCI-H460 lung = test system: NCI-H460 lung
HOP-92 NSCLC = test system: HOP-92 NSCLC
NCI-H522 lung = test system: NCI-H522 lung
A549/ATCC NSCLC = test system: A549/ATCC NSCLC
786-0 renal = test system: 786-0 renal
COLO 205 colon = test system: COLO 205 colon

Measured: growth

CC(Cc1ccc2c(c1)OCO2)NN (stereo not given)
inactive: NCI-H23 lung 90.5% | NCI-H226 lung 87.1% | NCI-H322M lung 99.5% | HOP-62 NSCLC 73.9% | NCI-H460 lung 105% | HOP-92 NSCLC 76.6% | NCI-H522 lung 84% | A549/ATCC NSCLC 82.8% | 786-0 renal 88.2% | COLO 205 colon 99%

O=[N+]([O-])/C=C/c1ccc(Cl)cc1[N+](=O)[O-]
inactive: NCI-H23 lung 65.6% | NCI-H226 lung 89.5% | NCI-H322M lung 96.6% | HOP-62 NSCLC 62.9% | NCI-H460 lung 58.4% | HOP-92 NSCLC 92.3% | NCI-H522 lung 42.9% | A549/ATCC NSCLC 85.4% | 786-0 renal 28.3%
active: COLO 205 colon -20.9%

CN(C)CC1(N)C(=O)NC(=O)NC1=O
inactive: NCI-H23 lung 98.6% | NCI-H226 lung 87.7% | NCI-H322M lung 104% | HOP-62 NSCLC 98.1% | NCI-H460 lung 107% | HOP-92 NSCLC 112% | NCI-H522 lung 96.4% | A549/ATCC NSCLC 94.2% | 786-0 renal 102%

CN(CCCl)c1ccc(/C=C/C2=[N+](C)c3ccccc3C2(C)C)cc1
inactive: NCI-H226 lung 46.6% | NCI-H322M lung 46.7% | HOP-62 NSCLC 41.1% | NCI-H460 lung 17.7% | HOP-92 NSCLC 31.1% | NCI-H522 lung 30.4% | A549/ATCC NSCLC 31.8% | 786-0 renal 57.6%
active: NCI-H23 lung 9.42%

COc1ccccc1[As]=[As]c1ccccc1OC (stereo not given)
active: NCI-H23 lung -86.8% | NCI-H226 lung -93.5% | NCI-H322M lung -80.8% | HOP-62 NSCLC -94.8% | NCI-H460 lung -42.6% | HOP-92 NSCLC -85.1% | NCI-H522 lung -80.6% | A549/ATCC NSCLC -88.1% | 786-0 renal -94.7% | COLO 205 colon -93.1%

C#CC1(O)CCC(C(C)(C)C)CC1 (stereo not given)
inactive: NCI-H23 lung 105% | NCI-H226 lung 111% | NCI-H322M lung 110% | HOP-62 NSCLC 115% | NCI-H460 lung 112% | HOP-92 NSCLC 87.9% | NCI-H522 lung 122% | A549/ATCC NSCLC 94.2% | 786-0 renal 107% | COLO 205 colon 114%

C[C@]12CC[C@H]3[C@@H](CCC4=CC(=O)CC[C@@H]43)[C@@H]1CC[C@@H]2OC(=O)N(CCCl)N=O
active: NCI-H460 lung -37.9% | HOP-92 NSCLC -11%
inactive: NCI-H23 lung 55.7% | NCI-H226 lung 55.8% | NCI-H322M lung 45.6% | HOP-62 NSCLC 44.8% | NCI-H522 lung 39.7% | A549/ATCC NSCLC 40.7% | 786-0 renal 17.9%

Cc1cc([N+](=O)[O-])c2ccccc2[n+]1[O-]
active: NCI-H23 lung -25.5% and -33.7% | NCI-H226 lung -4.63% and -12.9% | NCI-H322M lung -15.3% and -45.7% | HOP-62 NSCLC -20.4% and -36.8% | NCI-H460 lung -26.5% and -38.4% | HOP-92 NSCLC -8.69% and -36.2% | NCI-H522 lung -38.1% and -83% | A549/ATCC NSCLC -23.4% and -36.1% | 786-0 renal -31.9% and -30.8% | COLO 205 colon -63.1% and -95.1%

ClCc1ccc2ccccc2n1
inactive: NCI-H23 lung 85.2% | NCI-H226 lung 78.2% | NCI-H322M lung 100% | HOP-62 NSCLC 59.4% | NCI-H460 lung 110% | HOP-92 NSCLC 79.8% | NCI-H522 lung 95.4% | A549/ATCC NSCLC 102% | 786-0 renal 103% | COLO 205 colon 128%

[Cl][Hg][c]1ccc(Cl)s1
active: HOP-92 NSCLC -70% | NCI-H522 lung -98.1% | 786-0 renal -54.5%
inactive: NCI-H23 lung 51.1% | NCI-H226 lung 50.1% | NCI-H322M lung 91.3% | HOP-62 NSCLC 87.8% | NCI-H460 lung 83.7% | A549/ATCC NSCLC 97.2%

COc1ccc(/C=C\[N+](=O)[O-])cc1OC
inactive: NCI-H23 lung 83.9% and 65.5% | NCI-H226 lung 101% and 77.5% | NCI-H322M lung 129% and 90.2% | HOP-62 NSCLC 107% and 88% | NCI-H460 lung 45.6% and 63.3% | HOP-92 NSCLC 92.8% and 82.3% | NCI-H522 lung 80.6% and 75.6% | A549/ATCC NSCLC 67.9% and 68.7% | 786-0 renal 96.4% and 47.9%

[Cl][Sn]([c]1ccccc1)([c]1ccccc1)[c]1ccccc1
active: NCI-H23 lung -71.6% | NCI-H226 lung -62% | NCI-H322M lung -89.5% | HOP-62 NSCLC -88.4% | NCI-H460 lung -66% | HOP-92 NSCLC -85.6% | NCI-H522 lung -82.2% | A549/ATCC NSCLC -93.6% | 786-0 renal -93.4% | COLO 205 colon -92.5%
